# Bioassay records: PubChem, National Center for Advancing Translational Sciences (NCATS)
# In the library only some 17% were active in any assay of this set; here they are far more common.
# TGFb SMAD3 inh: qHTS for Inhibitors of TGF-b; HepG2 CAGA-GFP TGF-b/SMAD3 reporter, GFP fluorescence, 18 h; TGF-beta stimulated, 500 pg/mL final; Potency, µM (series often up to 46.1 µM), inactives show at the top dose activity, negative = inhibition, actives largely listed as inhibitors; 1.2% of 410,000 active; AID 588855, 2011; note: % is set by controls: 0 for no effect and ±100 for the full control effect; nearly all actives have a fitted effect of over 65% in size
#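 HEPG2 CAGA-GFP reporter cells (1000/well, DMEM with 1% FBS) received compounds, then recombinant TGF-beta at 500 pg/mL final for 18 hours at 37 degrees C. Per-cell GFP summed per well was normalised to unstimulated and stimulated DMSO controls before curve fitting.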
# HepG2 viability: qHTS for Inhibitors of TGF-b: Cytotox Counterscreen; HepG2 CAGA-GFP viability, ATP luminescence, 18 h; Potency, µM (highest dose often 46.1 µM), inactives show at the highest dose activity change, negative = cytotoxicity, hits mostly cytotoxic; 0.76% of 410,000 active
#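 HepG2 CAGA-GFP cells (1000/well, DMEM with 1% FBS) received compound, then TGF-beta at 500 pg/mL final, and were incubated 18 hours at 37 degrees C. Viability was read by CellTiter-Glo luminescence. Media-only wells were set as complete cell-killing and DMSO as no toxicity.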
# DT40 TDP1 CPT: qHTS for Inhibitors of human tyrosyl-DNA phosphodiesterase 1 (TDP1): qHTS in cells in presence of CPT. chicken DT40 Tdp1-/-;hTDP1 cells + 20 nM CPT, ATP luminescence, 48 h. Potency, µM (doses to about 46.2 µM), for inactives: at the highest dose activity change, negative = growth inhibition, most hits filed as inhibitors. 12% of 420,000 active. AID 686979, 2013; note: % is set by controls: 0 for no effect and ±100 for the full control effect; nearly all actives have a fitted effect of over 55% in size
#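 Chicken DT40 Tdp1-/- cells stably complemented with human TDP1 were seeded at 400 cells/well in medium containing 20 nM camptothecin, exposed to pin-transferred compounds, and grown at 37 °C for at least 48 hr. Viability was read as ATP luminescence.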
# ATXN2 expr inh: Primary qHTS for Inhibitors of ATXN expression. HEK-293 ATXN2-luciferase reporter, luminescence, 24 h. Potency, µM (series often up to 57 µM), inactives show top-dose activity change, negative = inhibition, hits mostly inhibitors. 0.72% of 360,000 active. AID 1745845, 2022; note: % is set by controls: 0 for no effect and ±100 for the full control effect; nearly all actives have a fitted effect of over 55% in size
#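 ATXN2-luciferase reporter cells (luciferase flanked by upstream and downstream ATXN2 gene portions) were treated 24 h at 37 °C with compounds at up to 57 uM. SteadyGlo luminescence gave expression; GF-AFC fluorescence gave viability.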
# DT40 TDP1 no CPT: qHTS for Inhibitors of human tyrosyl-DNA phosphodiesterase 1 (TDP1): qHTS in cells in absence of CPT. Potency, µM (titrated, usually from 46.2 µM), for inactives: at the top dose activity change, negative = growth inhibition, actives largely listed as inhibitors. AID 686978, 2013. 15% of 420,000 active. DT40 Tdp1-/- hTDP1 cells, no CPT, ATP luminescence, 48 h; note: % is set by controls: 0 for no effect and ±100 for the full control effect; nearly all actives have a fitted effect of over 55% in size
#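 Luminescent ATP content (CellTiter-Glo) served as the growth readout. Knockout chicken DT40 cells expressing human TDP1 were exposed to compounds without camptothecin for a minimum 48 hr at 37 °C.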
# ATXN viability: Viability Counterscreen for Primary qHTS for Inhibitors of ATXN expression. 0.49% of 400,000 active. AID 651635, 2014. Potency, µM (doses to about 56.7 µM), usual class: cytotoxic. S2 cells (HEK-293 line with an ATXN2-luciferase reporter) viability, CellTiter-Fluor protease fluorescence, 24 h; note: nearly all actives have a fitted effect of over 40% in size
# Active calls of the source: *; i = inactive; ? = inconclusive; / = no result shown. Calls come from the whole dose curve; as a rule, active = well fitted curve in the direction sought with a large enough effect; inconclusive = small, poorly fitted or top-dose-only effect, or another doubt; inactive = no such curve, though single readings can be large; an effect the other way counts as inactive or inconclusive. Potency is the fitted concentration of half-maximal effect.
SMILES,TGFb SMAD3 inh,HepG2 viability,DT40 TDP1 CPT,ATXN2 expr inh,DT40 TDP1 no CPT,ATXN viability
CCN(C(=O)c1cc2c(=O)[nH]c3ccc(C)cc3c2s1)c1cccc(C)c1,-19%,-5%,?,-9%,18µM*,i
Cc1ccc(C(C)C)c(OCc2ccc(-c3nnco3)cc2)c1,-26%,-43%,16µM*,?,21µM*,i
COC(=O)[C@@]1(Cc2ccc(OC)cc2)[C@H]2c3cc(C(=O)N4CCCC4)n(CCSCCO)c3C[C@H]2CN1C(=O)c1ccccc1,-29%,-33%,?,-5%,?,i
O[C@@H]1CN(Cc2ccc(-n3cccn3)cc2)CC[C@H]1N1CCN(c2ccccc2F)CC1,?,-33%,13µM*,?,3.7µM*,?
COC(=O)c1csc(C2OC(CO)C(O)C2O)n1 (centres undefined),-13%,4%,-2%,/,-25%,i
Cc1cc(OC(=O)c2ccc(S(=O)(=O)N(C)C)cc2)cc(=O)o1,0%,8%,4%,5%,4%,i
O=C1c2ccccc2C(=O)c2c1ccc1c(=O)n(C3CCCCC3)[nH]c21,?,-5%,?,?,23µM*,i
CS(=O)(=O)N1N=C(c2cccs2)CC1c1ccccc1 (centres undefined),?,-22%,-19%,/,-14%,i
COc1cccc(CNC(=O)C(=O)Nc2ccc3nc4n(c(=O)c3c2)CCCCC4)c1,1%,0%,-17%,-14%,-29%,?
O=C(NNc1c([N+](=O)[O-])cc(C(F)(F)F)cc1[N+](=O)[O-])c1ccco1,?,-36%,26µM*,?,23µM*,?
CCOC(=O)C1(CC2CCCCO2)CCN(Cc2c(C)cc(C)cc2-n2cccn2)CC1 (centres undefined),20%,-13%,?,-26%,29µM*,?
O=C(Nc1cccc(Cl)c1)Nc1nccs1,?,-30%,?,/,16µM*,/
Cn1c(=O)cc(SCC(=O)NCc2ccc(F)cc2)c2ccc(Cl)cc21,-5%,-20%,2.6µM*,5%,3.3µM*,i
COc1ccc(Cl)cc1NC(=O)CSc1nnc(Cc2cccn2C)n1-c1ccc(F)cc1,-3%,-3%,26µM*,-37%,?,?
CCN1CCN(c2nc3ccccc3nc2C(C#N)C(=O)OC2CCCCC2)CC1 (centres undefined),0%,-45%,23µM*,-19%,23µM*,?
CC(C)C(=O)N1CCC1(C)C(=O)Nc1ccc2[nH]ccc2c1 (centres undefined),24%,-2%,-18%,13%,7%,i
COCCOc1ccc(C(F)(F)F)cc1NC(=O)COC(=O)C1=COCCO1,13%,0%,5%,-4%,-18%,i
COCc1cc(CN2CCCC(C(=O)c3cccc(C(F)(F)F)c3)C2)ccc1OC (centres undefined),?,-40%,?,2%,?,i
O=C1NC(=O)C2(CCCCCC2)N1,0%,8%,-2%,3%,-3%,i
CC(C)(C)[N+]([O-])=Cc1ccc(S(=O)(=O)O)cc1S(=O)(=O)O,/,/,/,13%,/,/
CC(C)C(=O)OCc1cccc(OC(=O)[C@@H]2N3C(=O)[C@@H](NC(=O)Cc4ccccc4)[C@H]3SC2(C)C)c1,/,/,/,5%,/,?
